Laboratory results as given in PubChem BioAssay (NCI).
Compounds without any hit were thinned out: in the full panel of roughly 79,000, 15% have a hit. A number with no mark means an inactive call. The source made the active and inactive calls. No stated cut-off is given here; in the data, active means growth inhibition above about 70%; inactive means the rest.

Experiments:
[1] = NCI Yeast Anticancer Drug Screen. Data for the rad50 strain (AID 155);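 further: 0% = growth of vehicle-only cultures of the same strain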; conditions: S. cerevisiae rad50 strain growth inhibition, hits give high values
How it was run: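 Yeast carrying a defined DNA repair defect were exposed to test compounds, and growth was compared with vehicle-treated controls to give percent inhibition.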

[2] = NCI Yeast Anticancer Drug Screen. Data for the mec2-1 strain (AID 157); conditions: S. cerevisiae mec2-1 strain, hits give high values
How it was run: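 Using mec2-1 yeast: add compound, measure growth, express inhibition versus vehicle-treated cultures.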

[3] = NCI Yeast Anticancer Drug Screen. Data for the sgs1 mgt1 strain (AID 161);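 further: 0% = growth of cultures given vehicle only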; conditions: S. cerevisiae sgs1 mgt1 strain, hits give high values
How it was run: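 Growth of a repair-deficient yeast mutant was monitored after compound treatment and expressed as inhibition relative to vehicle-treated cultures.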

[4] = NCI Yeast Anticancer Drug Screen. Data for the cln2 rad14 strain (AID 165);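 further: 0% = growth equal to vehicle treated cultures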; conditions: S. cerevisiae cln2 rad14 strain, hits give high values
How it was run: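 Yeast strain cln2 rad14, bearing defects in cell cycle control and DNA repair, serves as the test system; values reflect growth inhibition compared with vehicle.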

[5] = NCI Yeast Anticancer Drug Screen. Data for the bub3 strain (AID 167); conditions: S. cerevisiae bub3 mutant strain, hits give high values
How it was run: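 Compounds were applied to a genetically altered yeast strain carrying a cell-cycle control defect. Growth inhibition was scored against vehicle-treated controls.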

[6] = NCI Yeast Anticancer Drug Screen. Data for the mlh1 rad18 strain (AID 175); conditions: S. cerevisiae mlh1 rad18 strain growth inhibition, hits give high values
How it was run: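 Steps: expose repair-defective yeast to compound; measure growth; express inhibition against vehicle-treated controls.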

[7] = at 5.0 µM (retest, dose inferred, filed as 0.5)
[8] = at 50.0 µM (retest, dose inferred, filed as 5.0)

Row | Compound | growth inhibition [1, 7] | growth inhibition [1, 8] | growth inhibition ([1]; at 50.0 µM) | growth inhibition [2, 7] | growth inhibition [2, 8] | growth inhibition ([2]; at 50.0 µM) | growth inhibition [3, 7] | growth inhibition [3, 8] | growth inhibition ([3]; at 50.0 µM) | growth inhibition [4, 7] | growth inhibition [4, 8] | growth inhibition ([4]; at 50.0 µM) | growth inhibition [5, 7] | growth inhibition [5, 8] | growth inhibition ([5]; at 50.0 µM) | growth inhibition [6, 7] | growth inhibition [6, 8] | growth inhibition ([6]; at 50.0 µM)
1 | CC1=C(C(=O)Nc2cccc(Cl)c2)C(c2ccc([N+](=O)[O-])cc2)C(C(=O)Nc2cccc(Cl)c2)=C(C)N1 | 44% | 44% | 57.9% | 52% | 52% | 81.8% (active) | 34% | 34% | 65% | 32% | 32% | 79.5% (active) | 49% | 49% | 74.7% (active) | 51% | 51% | 61.8%
2 | O=[N+]([O-])c1ncn(C2OC(CO)C(O)C2O)c1S (configuration not stated) | -5% | -3% | -2.85% | 2% | -8% | 24.6% | -1% | -3% | 14.6% | -3% | -5% | 66.1% | -12% | -14% | 1.15% | -6% | -8% | 8.05%
3 | Nc1ccc(O)c2c1C(=O)c1ccccc1C2O (configuration not stated) | -9% | 96% (active) | 94.8% (active) | 4% | 95% (active) | 78.9% (active) | 32% | 97% (active) | 83.8% (active) | -10% | 78% (active) | 54.8% | 19% | 96% (active) | 81.5% (active) | 28% | 98% (active) | 94.5% (active)
4 | CC(C)(C)C1=NN=C2c3ccccc3C(=O)C21 (configuration not stated) | 0% | 57% | 68.2% | -3% | 44% | 9.45% | -1% | 60% | 53.2% | -12% | 14% | 58.9% | 19% | 87% (active) | 78.7% (active) | -3% | 44% | 60.7%
5 | CC[C@@]1(OP(=O)(O)O)C(=O)OCc2c1cc1n(c2=O)Cc2cc3ccccc3nc2-1 | 89% (active) | 92% (active) | 79.2% (active) | 33% | 95% (active) | 87.1% (active) | 6% | -37% | 80.7% (active) | -11% | -58% | 67% | 14% | -15% | 77.2% (active) | 49% | 86% (active) | 74.2% (active)
6 | O=C(O)C1(Cc2ccc3c(c2)CCC3)Cc2ccccc2C1 | 18% | 18% | 90.3% (active) | -7% | -7% | 91.9% (active) | 15% | 15% | 88.5% (active) | 5% | 5% | 89% (active) | -6% | -6% | 90% (active) | 3% | 3% | 86.8% (active)
7 | CC(=O)c1c(-c2ccc(Cl)cc2)c(-c2ccc(Cl)cc2)nn(CCO)c1=O | 12% | 86% (active) | 97.8% (active) | 4% | 76% (active) | 97.9% (active) | 2% | 89% (active) | 98.2% (active) | 3% | 78% (active) | 89.3% (active) | 4% | 78% (active) | 92.1% (active) | 4% | 80% (active) | 97.8% (active)
8 | CCCCCCCCCCCCCCCC[N+](C)(C)CCCCCC(=O)OC | 99% (active) | 99% (active) | 98.9% (active) | 100% (active) | 100% (active) | 99.1% (active) | 100% (active) | 100% (active) | 99% (active) | 99% (active) | 99% (active) | 97.4% (active) | 100% (active) | 100% (active) | 98.5% (active) | 100% (active) | 100% (active) | 98.7% (active)
9 | Oc1cc2ccccc2cc1O | 6% | 90% (active) | 95.5% (active) | 5% | 77% (active) | 86% (active) | 2% | 88% (active) | 93.8% (active) | 3% | 90% (active) | 92.4% (active) | 5% | 92% (active) | 96.1% (active) | 5% | 93% (active) | 96% (active)
10 | Nc1nc(-c2ccccc2)c(N=Nc2c(Cl)cccc2Cl)s1 | -2% | 94% (active) | 96.5% (active) | 21% | 95% (active) | 90.3% (active) | 9% | 94% (active) | 55.4% | 17% | 95% (active) | 87.7% (active) | 13% | 94% (active) | 91% (active) | 17% | 94% (active) | 96.8% (active)
11 | Cc1ccc2c(c1C)-c1c(ccc(C)c1C)C(=O)C2=O | 13% | 98% (active) | 99.3% (active) | 35% | 99% (active) | 99.4% (active) | 5% | 99% (active) | 99.7% (active) | -14% | 98% (active) | 99.6% (active) | 46% | 98% (active) | 99.5% (active) | 75% (active) | 99% (active) | 99.5% (active)
12 | CCOc1nc(N)nc(C)c1N=Nc1ccc(Cl)cc1Cl | 10% | 92% (active) | 72.8% (active) | 0% | 50% | 16.9% | 5% | 88% (active) | 22.4% | 15% | 77% (active) | 36.4% | 5% | 94% (active) | 73.8% (active) | 14% | 97% (active) | 45%
13 | CCOC(=O)C1=C(Nc2ccc(Br)cc2)OC/C1=N\NC(=O)c1ccccc1O | 11% | 11% | 50.6% | -16% | -16% | 53.5% | 7% | 7% | 71.6% (active) | 4% | 4% | 25.7% | 1% | 1% | 66.8% | 5% | 5% | 67%
14 | CC/C(=N\O)c1ccc2cc(Br)c3ccccc3c2c1 | 5% | 89% (active) | 98.7% (active) | -2% | 89% (active) | 98.9% (active) | 10% | 88% (active) | 98.7% (active) | -10% | 84% (active) | 96.8% (active) | -4% | 87% (active) | 98.8% (active) | 5% | 88% (active) | 98.6% (active)
15 | CN(C)CCN(C)N=Nc1c(-c2cccs2)n[nH]c1C(F)(F)F | 98% (active) | 99% (active) | 99.1% (active) | 99% (active) | 100% (active) | 99.7% (active) | 99% (active) | 100% (active) | 99.6% (active) | 99% (active) | 98% (active) | 99.3% (active) | 99% (active) | 99% (active) | 99.5% (active) | 99% (active) | 100% (active) | 99.5% (active)
16 | COc1ccc(NC(=O)CCC(=O)C(C)C(=O)c2ccccc2)cc1 (configuration not stated) | 0% | -1% | 59.8% | -1% | 3% | 16.2% | 14% | 0% | 26.8% | -1% | 10% | 49.2% | 0% | 21% | 21.6% | -2% | 6% | 24.3%
17 | O=C(O)C1C(C(=O)O)C2C(=O)C=CC1N2Cc1ccccc1 (configuration not stated) | 11% | 46% | 79.8% (active) | 1% | 61% | 81.2% (active) | 5% | 65% | 78.5% (active) | -8% | 31% | 46.3% | 21% | 73% (active) | 91.4% (active) | 3% | 76% (active) | 87.8% (active)
18 | COc1cc2c(c(C3C(=O)N(C)c4ccc(Br)cc43)c1OC)OCO2 (configuration not stated) | 3% | 3% | 4.3% | 2% | 4% | 12.7% | -1% | 10% | 11.3% | 5% | 12% | -3.8% | 4% | -1% | -1.85% | 4% | 10% | 8.55%
19 | CCC(CC)C(c1ccc(O)cc1)c1ccc(O)cc1 | 92% (active) | 99% (active) | 99.5% (active) | 83% (active) | 100% (active) | 99.5% (active) | 88% (active) | 77% (active) | 99.6% (active) | 97% (active) | 100% (active) | 99.2% (active) | 75% (active) | 98% (active) | 99.7% (active) | 95% (active) | 100% (active) | 99.5% (active)
